Assay results taken from PubChem BioAssay AID1903 (Southern Research Specialized Biocontainment Screening …, 2009).
Among all 310,000 compounds or so, about 1,200 (0.39%) were called active. No rule for the calls is given here. A selection follows. Entries with a potency or affinity are not part of this list.

biological target: Large T antigen (Simian virus 40) (UniProt P03070); test: TAg ATPase/helicase activity blockers – biochemical (AID 1903); details: SV40 large T antigen ATPase/helicase inhibition assay; at 20 µM; stronger effect = higher value
Sequence (P03070 whole entry, looked up): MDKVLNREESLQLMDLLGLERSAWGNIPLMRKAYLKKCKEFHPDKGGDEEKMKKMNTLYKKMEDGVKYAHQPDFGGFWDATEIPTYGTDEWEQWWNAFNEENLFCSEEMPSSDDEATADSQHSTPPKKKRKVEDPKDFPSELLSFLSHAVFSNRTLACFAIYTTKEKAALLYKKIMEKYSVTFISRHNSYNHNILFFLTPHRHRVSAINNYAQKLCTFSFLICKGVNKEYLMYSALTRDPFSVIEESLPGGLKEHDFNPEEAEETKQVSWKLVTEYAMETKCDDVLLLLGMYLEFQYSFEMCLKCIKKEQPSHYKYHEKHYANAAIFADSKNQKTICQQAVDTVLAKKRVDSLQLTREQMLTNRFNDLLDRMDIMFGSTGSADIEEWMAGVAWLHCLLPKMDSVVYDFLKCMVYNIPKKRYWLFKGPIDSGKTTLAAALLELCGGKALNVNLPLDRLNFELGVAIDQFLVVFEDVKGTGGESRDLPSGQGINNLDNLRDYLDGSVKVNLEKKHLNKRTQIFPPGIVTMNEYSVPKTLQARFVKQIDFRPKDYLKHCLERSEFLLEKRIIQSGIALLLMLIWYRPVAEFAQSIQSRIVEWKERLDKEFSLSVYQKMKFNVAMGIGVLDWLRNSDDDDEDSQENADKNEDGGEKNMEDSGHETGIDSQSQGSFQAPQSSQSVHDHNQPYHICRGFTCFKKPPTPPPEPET

inhibition, inactive:
O=C(NCCCN1CCOCC1)c1cccc(NC(=O)c2ccccc2)c1 8.5%
Cc1cc(C)n(Cc2ccc(NC(=O)c3c([N+](=O)[O-])c(C)nn3C)cc2)n1 21.7%
Cn1ccnc1/C(=N\NC(=O)c1ccccc1)c1cccc([N+](=O)[O-])c1 17.9%
Cc1nc2nc(C)c(CCC(=O)O)c(C)n2n1 8.37%
CCCCC(CC)C(=O)Nc1ccc(C)c(O)c1 (configuration not stated) 1.23%
CCOc1ccc(S(=O)(=O)n2cnc3ccccc32)cc1 12.2%
CCCc1cc2c(=O)n(NC(=O)c3nn(C)cc3[N+](=O)[O-])c(C)nc2s1 15.2%
CCCCOP(=O)(c1ccc(N(C)C)cc1)C(O)c1cccnc1 (configuration not stated) 7.96%
Cc1ccc(C(=O)NCc2ccncc2)cc1S(=O)(=O)Nc1cccc(C)c1C 2.57%
COc1ccc(NC(=O)COC(=O)Cn2nnc3ccccc32)cc1 12.6%
O=C(COC(=O)Cn1nnc2ccccc21)Nc1ccccc1Br 7.03%
O=C(NC1CCCC1)C1CCCN(S(=O)(=O)c2cnc[nH]2)C1 (configuration not stated) 5.21%
CCOC(=O)c1ccc(NC2c3ccccc3C(=O)N2c2ccccn2)cc1 (configuration not stated) 0.465%
Cc1ccccc1NC(=O)CC1SC(=O)N(c2ccccc2)C1=O (configuration not stated) 14%
O=C(CC1SC(=O)N(c2ccccc2)C1=O)Nc1ccccc1 (configuration not stated) 38.4%
CO/N=C/C(=N\Nc1cc(OC)cc(OC)c1)C(=O)c1ccccc1 9.31%
CN(C)c1ccc(CNc2ccc3c(c2)ncn3C(C)(C)C)cc1 37.9%
Cc1ccc(CNc2ccc3c(c2)ncn3C(C)(C)C)cc1 21.9%
CCN(CC)c1ccc(CNc2ccc3c(c2)ncn3CC)cc1 32.3%
CCc1ccc(CNc2ccc3c(c2)ncn3CC)cc1 24.4%
CCc1ccc(CNc2ccc3c(c2)ncn3C)cc1 22.1%
CCn1cnc2cc(NCc3ccc(C)cc3)ccc21 35.2%
Cc1nc2cc(-c3sccc3-n3cccc3)nn2c(C)c1C 5.6%
Cc1ccc(NS(=O)(=O)c2ccc(CCC(=O)NCc3cccnc3)cc2)cc1 7.61%
COC(=O)c1ccc(COc2cccc3c2CCN(Cc2ccccc2)C3=O)o1 4.93%
Brc1ccc2[nH]c3c(NCc4ccccn4)ncnc3c2c1 4.68%
O=C(Nc1ccccc1)N(Cc1ccccc1)C1=NCCS1 5.16%
O=C(O)COc1ccccc1/C=N/NC(=O)CN1CCN(Cc2ccccc2Cl)CC1 2.27%
CCOC(=O)c1c(NC(=O)/C=C/C(=O)O)sc(C)c1-c1ccc(Cl)cc1 47.5%
CCOC(=O)c1c(NC(=O)/C=C\C(=O)O)sc(C)c1-c1ccccc1 12.2%
CCOC(=O)CNc1c(-c2ccc(OC)cc2)nc2ccc(Cl)cn12 19.4%
OCCNc1nc(Cl)nc(NCc2ccco2)n1 3.58%
COCCNc1c(-c2ccc(O)cc2)nc2ccc(Cl)cn12 25.7%
CCOC(=O)CNc1c(-c2ccccc2)nc2ccc(Cl)cn12 13.6%
Cc1ccc2[nH]c(=O)c(-c3nc4ccccn4c3NCc3ccco3)cc2c1 26%
O=C(Nc1c(-c2ccccc2)nc2ccccn12)c1ccco1 19.3%
CC(C)c1ccc(Nc2nc(Cl)nc(NCc3ccco3)n2)cc1 23.9%
CCOC(=O)CNc1c(-c2ccc(Cl)cc2)nc2cnccn12 14.1%
Cc1ccc(CCNC(=O)C2CCCN(S(=O)(=O)c3cccc4nsnc34)C2)cc1 (configuration not stated) 4.61%
CN(C)/C=C/C(=O)c1ccc(Cl)c([N+](=O)[O-])c1 11.3%
Cc1ccc(-n2nnnc2SCC(=O)Nc2ccc(N3CCN(C)CC3)cc2)c(C)c1 17.6%
COc1ccc2[nH]cc(C(=O)CN3CCCCC3)c2c1 20.3%
O=C(NCCC1=CCCCC1)Nc1ccc2nsnc2c1 -1.37%
Cn1c(N)c(C(=O)COC(=O)c2ccc(S(=O)(=O)N3CCCCC3)cc2)c(=O)n(C)c1=O 2.82%
CCc1noc(C)c1C(=O)Nc1nnc(C2CCCCC2)s1 16%
COC(=O)c1c([N+](=O)[O-])c(OC)c(OC)c(OC)c1[N+](=O)[O-] 2.68%
COC(=O)[C@H](CCSC)NS(=O)(=O)c1ccccc1Br 24.3%
Cc1cccc(NC(=O)c2ccc(NC(=O)CC3SC(N4CCCC4)=NC3=O)cc2)n1 (configuration not stated) 12.5%
CC1CCCN(S(=O)(=O)c2ccc(CN3C(=O)c4cccnc4C3=O)cc2)C1 (configuration not stated) 9.07%
CC(C)CN1C(=O)/C(=C/c2ccco2)NC1=S 19.9%
O=C1NN(c2ccc(F)cc2)C(=O)/C1=C\C=C\c1ccco1 19.7%
CCc1ccc(N2NC(=O)/C(=C/C=C/c3ccco3)C2=O)cc1 22.1%
Cc1cccc(N=C2NC(=O)/C(=C/C=C/c3ccco3)S2)c1C 5.68%
CCCCn1c(N)c(N(CC)C(=O)/C=C/c2ccco2)c(=O)[nH]c1=O 5.15%
CCN1C(=O)/C(=C\c2ccco2)C(C(=O)OC)=C1C 8.18%
Cc1csc2nc(CSc3nc4ccccc4o3)c(Br)n12 1.48%
Cc1c[n+]([O-])n(-c2ccc(C(=O)O)cc2)n1 2.23%
O=C(c1cc(=O)c2ccccc2o1)N1CCN(c2cccc(Cl)c2)CC1 8.8%
CC(=O)c1cccc(NS(=O)(=O)N2CCOCC2)c1 9.29%
O=C(CCCc1ccccc1)Nc1cccnc1Cl 10%
O=C(c1c(Cl)cccc1Cl)N1CCN(c2cccc3[nH]ccc23)CC1 23.6%
O=[N+]([O-])c1cccc(CN2CCN(c3cccc4[nH]ccc34)CC2)c1 27.1%
